Test results as given in the supplement of paper PMC11732987, “Enantioselective OTUD7B fragment discovery through chemoproteomics screening and high-throughput optimisation” (Communications Chemistry, 2025).

How the values were obtained:
Assay in all cases: log2 ratio of Biotin-Ahx-Ub-VS probe labelling (fragment/DMSO); higher = less target engagement (more negative = stronger competition), active = hit call of the paper (q ≤ 0.05, log2 ratio ≤ -1)
Details in all cases: compound concentration: 200 uM; treatment time: 3 h
[1] = molecular target: T1, OTUD6B (UniProt Q8N6M0)
T1 sequence (whole entry): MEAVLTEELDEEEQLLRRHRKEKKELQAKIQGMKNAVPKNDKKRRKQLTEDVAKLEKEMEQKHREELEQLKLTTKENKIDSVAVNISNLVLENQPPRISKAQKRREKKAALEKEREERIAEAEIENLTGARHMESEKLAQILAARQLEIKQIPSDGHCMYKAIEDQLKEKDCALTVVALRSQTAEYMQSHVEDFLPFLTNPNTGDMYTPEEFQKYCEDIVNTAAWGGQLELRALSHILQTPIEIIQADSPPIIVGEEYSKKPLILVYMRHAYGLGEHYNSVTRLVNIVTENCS
Procedure, shortened: (§1)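 Fragment (200 µM) or vehicle was incubated for 3 h with triplicate HEK293T lysate samples of 495 µg, which were then treated with Biotin-Ahx-Ub-VS at 0.5 µM final for 1 h. Labelled DUBs were enriched on NeutrAvidin, digested with LysC and trypsin, and analysed by diaPASEF LC-MS/MS. Values are average log2 fragment/vehicle ratios from an unpaired t-test on global-median-normalised Spectronaut label-free quantities, using proteins with ≥2 unique peptides.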

[2] = molecular target: T2, OTUD7B (UniProt Q6GQQ9)
T2 sequence (whole entry): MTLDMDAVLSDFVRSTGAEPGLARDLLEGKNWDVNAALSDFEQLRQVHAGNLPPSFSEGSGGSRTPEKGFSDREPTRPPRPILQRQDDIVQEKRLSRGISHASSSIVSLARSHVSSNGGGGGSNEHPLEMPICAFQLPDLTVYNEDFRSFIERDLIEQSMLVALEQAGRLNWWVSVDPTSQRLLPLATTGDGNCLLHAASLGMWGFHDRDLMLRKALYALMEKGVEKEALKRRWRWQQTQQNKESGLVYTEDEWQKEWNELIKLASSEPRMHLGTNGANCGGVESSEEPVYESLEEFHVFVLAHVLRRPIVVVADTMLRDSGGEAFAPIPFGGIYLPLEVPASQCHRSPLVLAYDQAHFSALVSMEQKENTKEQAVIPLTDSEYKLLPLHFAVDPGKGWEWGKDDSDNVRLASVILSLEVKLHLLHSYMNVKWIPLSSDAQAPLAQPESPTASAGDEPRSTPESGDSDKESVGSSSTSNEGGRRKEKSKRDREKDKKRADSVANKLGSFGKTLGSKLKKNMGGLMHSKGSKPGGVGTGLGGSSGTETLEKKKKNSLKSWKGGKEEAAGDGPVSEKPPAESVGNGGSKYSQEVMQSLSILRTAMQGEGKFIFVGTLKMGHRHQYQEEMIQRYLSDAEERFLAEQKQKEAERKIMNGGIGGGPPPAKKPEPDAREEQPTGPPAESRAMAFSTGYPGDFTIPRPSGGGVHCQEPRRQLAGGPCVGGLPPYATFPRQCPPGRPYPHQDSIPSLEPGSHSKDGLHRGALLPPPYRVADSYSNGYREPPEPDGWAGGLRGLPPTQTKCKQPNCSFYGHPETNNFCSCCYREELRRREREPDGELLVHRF
Procedure, shortened: as §1

[3] = molecular target: PRPF8 (UniProt Q6P2Q9)
Procedure, shortened: as §1

[4] = molecular target: T3, PSMD7 (UniProt P51665)
T3 sequence (whole entry): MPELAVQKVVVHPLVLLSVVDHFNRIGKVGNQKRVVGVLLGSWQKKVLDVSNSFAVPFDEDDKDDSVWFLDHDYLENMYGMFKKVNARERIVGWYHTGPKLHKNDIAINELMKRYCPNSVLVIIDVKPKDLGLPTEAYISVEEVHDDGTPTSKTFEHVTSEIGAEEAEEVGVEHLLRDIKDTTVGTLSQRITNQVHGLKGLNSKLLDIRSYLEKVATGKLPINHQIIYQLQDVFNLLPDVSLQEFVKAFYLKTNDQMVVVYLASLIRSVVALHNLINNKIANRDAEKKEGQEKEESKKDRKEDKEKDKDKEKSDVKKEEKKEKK
Procedure, shortened: as §1

[5] = molecular target: UCHL1 (UniProt P09936)
Procedure, shortened: as §1

[6] = molecular target: T4, UCHL3 (UniProt P15374)
T4 sequence (whole entry): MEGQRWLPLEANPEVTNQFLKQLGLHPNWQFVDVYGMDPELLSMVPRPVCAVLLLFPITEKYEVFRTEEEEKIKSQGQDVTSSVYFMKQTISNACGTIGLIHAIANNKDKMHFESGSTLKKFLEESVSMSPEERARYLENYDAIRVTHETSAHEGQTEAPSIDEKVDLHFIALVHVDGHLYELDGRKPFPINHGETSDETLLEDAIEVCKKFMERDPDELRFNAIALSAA
Procedure, shortened: as §1

[7] = molecular target: T5, UCHL5 (UniProt Q9Y5K5)
T5 sequence (whole entry): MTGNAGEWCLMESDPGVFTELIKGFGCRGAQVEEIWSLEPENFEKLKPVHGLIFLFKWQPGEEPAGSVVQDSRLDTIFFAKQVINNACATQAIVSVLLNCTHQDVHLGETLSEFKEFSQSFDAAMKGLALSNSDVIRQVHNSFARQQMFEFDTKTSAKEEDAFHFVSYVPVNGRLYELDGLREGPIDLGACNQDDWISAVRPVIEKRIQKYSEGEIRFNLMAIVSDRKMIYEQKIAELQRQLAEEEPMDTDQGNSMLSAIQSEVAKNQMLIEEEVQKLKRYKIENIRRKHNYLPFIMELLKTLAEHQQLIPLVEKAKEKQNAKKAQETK
Procedure, shortened: as §1

[8] = molecular target: USP10 (UniProt Q14694)
Procedure, shortened: as §1

[9] = molecular target: T6, USP15 (UniProt Q9Y4E8)
T6 sequence (whole entry): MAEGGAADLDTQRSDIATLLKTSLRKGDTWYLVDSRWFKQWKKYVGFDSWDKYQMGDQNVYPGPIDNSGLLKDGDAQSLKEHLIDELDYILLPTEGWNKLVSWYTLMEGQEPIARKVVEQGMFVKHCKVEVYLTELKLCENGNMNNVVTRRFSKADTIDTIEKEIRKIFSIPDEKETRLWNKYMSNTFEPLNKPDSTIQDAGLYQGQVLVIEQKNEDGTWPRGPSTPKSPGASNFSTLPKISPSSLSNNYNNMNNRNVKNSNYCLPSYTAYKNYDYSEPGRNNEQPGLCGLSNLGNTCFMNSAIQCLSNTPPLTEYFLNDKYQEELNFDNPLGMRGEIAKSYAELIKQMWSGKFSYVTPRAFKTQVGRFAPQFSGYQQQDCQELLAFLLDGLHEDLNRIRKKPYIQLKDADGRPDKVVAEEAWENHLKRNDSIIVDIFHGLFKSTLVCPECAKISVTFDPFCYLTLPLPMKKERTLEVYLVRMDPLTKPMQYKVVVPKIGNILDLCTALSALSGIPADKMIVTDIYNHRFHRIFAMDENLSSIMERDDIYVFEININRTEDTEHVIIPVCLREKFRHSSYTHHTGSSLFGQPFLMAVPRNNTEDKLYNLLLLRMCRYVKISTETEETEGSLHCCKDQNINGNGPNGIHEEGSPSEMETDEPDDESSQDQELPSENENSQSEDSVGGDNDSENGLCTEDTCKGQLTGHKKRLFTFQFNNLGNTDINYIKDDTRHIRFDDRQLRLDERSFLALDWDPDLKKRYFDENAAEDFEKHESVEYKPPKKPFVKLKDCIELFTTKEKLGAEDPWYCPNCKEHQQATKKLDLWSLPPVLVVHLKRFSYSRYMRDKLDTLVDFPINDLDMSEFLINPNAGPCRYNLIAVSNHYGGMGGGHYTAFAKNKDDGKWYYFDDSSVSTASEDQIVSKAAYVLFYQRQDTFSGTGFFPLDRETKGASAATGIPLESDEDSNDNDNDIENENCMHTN
Procedure, shortened: as §1

[10] = molecular target: USP16 (UniProt Q9Y5T5)
Procedure, shortened: as §1

Measured: log2 ratio of Biotin-Ahx-Ub-VS probe labelling

Chain of USP10 (Q14694 whole entry): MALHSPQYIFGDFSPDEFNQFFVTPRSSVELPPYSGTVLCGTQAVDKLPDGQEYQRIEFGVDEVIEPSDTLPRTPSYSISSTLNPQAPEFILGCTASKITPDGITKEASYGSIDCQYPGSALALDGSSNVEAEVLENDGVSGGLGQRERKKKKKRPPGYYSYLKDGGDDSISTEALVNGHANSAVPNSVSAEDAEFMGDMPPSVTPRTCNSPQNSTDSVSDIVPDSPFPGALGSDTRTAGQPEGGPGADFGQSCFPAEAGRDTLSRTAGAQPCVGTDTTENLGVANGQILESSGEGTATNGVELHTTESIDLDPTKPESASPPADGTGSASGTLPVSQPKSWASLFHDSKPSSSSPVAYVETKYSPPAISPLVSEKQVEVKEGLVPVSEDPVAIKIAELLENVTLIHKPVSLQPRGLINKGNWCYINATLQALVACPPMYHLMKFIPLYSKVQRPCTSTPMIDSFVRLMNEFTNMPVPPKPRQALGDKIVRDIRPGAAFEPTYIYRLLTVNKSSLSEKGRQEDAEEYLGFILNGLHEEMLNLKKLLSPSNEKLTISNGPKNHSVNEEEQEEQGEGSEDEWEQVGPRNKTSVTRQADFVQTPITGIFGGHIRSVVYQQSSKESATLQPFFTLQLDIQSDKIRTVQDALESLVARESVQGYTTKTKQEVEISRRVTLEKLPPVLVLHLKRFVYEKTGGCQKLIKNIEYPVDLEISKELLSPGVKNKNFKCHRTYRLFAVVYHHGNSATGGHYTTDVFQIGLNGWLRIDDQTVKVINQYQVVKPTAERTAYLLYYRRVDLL
Chain of USP16 (Q9Y5T5 whole entry, looked up): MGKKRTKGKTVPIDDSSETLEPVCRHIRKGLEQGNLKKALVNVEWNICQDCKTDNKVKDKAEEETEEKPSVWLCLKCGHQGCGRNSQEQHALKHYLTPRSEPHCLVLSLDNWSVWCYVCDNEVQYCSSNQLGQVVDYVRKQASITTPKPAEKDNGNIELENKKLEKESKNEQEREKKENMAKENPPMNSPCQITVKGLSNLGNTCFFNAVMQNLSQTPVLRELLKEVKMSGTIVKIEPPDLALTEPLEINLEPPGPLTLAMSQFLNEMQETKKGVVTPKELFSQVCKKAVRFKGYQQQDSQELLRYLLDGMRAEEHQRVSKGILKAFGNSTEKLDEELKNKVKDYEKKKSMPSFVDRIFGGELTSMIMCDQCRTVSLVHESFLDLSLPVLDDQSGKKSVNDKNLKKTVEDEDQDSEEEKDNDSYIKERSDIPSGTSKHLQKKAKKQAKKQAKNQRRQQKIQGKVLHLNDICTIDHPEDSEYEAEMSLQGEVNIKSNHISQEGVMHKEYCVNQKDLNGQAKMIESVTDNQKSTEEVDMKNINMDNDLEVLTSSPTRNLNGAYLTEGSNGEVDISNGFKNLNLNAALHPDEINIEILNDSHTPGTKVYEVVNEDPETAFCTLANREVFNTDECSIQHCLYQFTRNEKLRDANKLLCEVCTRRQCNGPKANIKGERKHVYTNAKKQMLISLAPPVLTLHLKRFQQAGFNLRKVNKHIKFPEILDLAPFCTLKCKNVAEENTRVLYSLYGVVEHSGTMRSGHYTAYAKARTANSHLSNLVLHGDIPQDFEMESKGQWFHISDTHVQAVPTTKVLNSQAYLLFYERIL
Chain of UCHL1 (P09936 whole entry, looked up): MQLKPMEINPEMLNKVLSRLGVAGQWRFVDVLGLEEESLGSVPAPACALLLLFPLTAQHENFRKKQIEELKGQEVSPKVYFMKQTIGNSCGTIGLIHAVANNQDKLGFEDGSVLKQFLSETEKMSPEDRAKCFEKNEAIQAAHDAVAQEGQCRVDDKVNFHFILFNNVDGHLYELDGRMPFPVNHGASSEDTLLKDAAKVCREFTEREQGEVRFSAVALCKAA

O=C(CCl)Nc1cc2c(cc1Cl)OCCO2
inactive: [1] -0.0652 | [2] -0.567 | [3] 0.0189 | [4] -0.149 | [6] 0.196 | [7] -0.407 | [8] -0.000247 | [9] -0.202 | [10] 0.406
active: [5] -1.2
